Molecules are shown by their SMILES. Several values for one entry are separate records, joined by “and”; a condition that tells them apart may be missing. Equal values may be shown once. A number with no mark means an inactive call. Results filed as inconclusive are left out. Activity calls are given as the source filed them. The call rests on the fitted dose curve; in most records, active means well fitted curve in the direction sought with a large enough effect; inconclusive means small, poorly fitted or top-dose-only effect, or another doubt; inactive means no such curve, though single readings can be large; an effect the other way counts as inactive or inconclusive.

This note sets out measurements from PubChem BioAssay (NCATS).

Experiment [1] deals with Zika virus NS2B-NS3 protease (linked construct). Description: Primary screen NINDS Rhodamine qHTS for Zika virus inhibitors (AID 1347160). Further: nearly all actives have a fitted effect of over 55% in size. In short, it runs like this:
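Enzyme (25 nM, linked NS2B-NS3) was preincubated 15 min with compound in 10 mM Tris-HCl pH 8.0, 0.01% Tween 20. Rhodamine110 substrate (1.5 microM) was then added and fluorescence read at start and after 15 min.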

The target in experiment [2] is Calcium and integrin-binding protein 1 (Homo sapiens) (UniProt Q99828). Description: Primary qHTS for Identification of Calcium Integrin Binding Protein 1 (CIB1) Competitor (AID 1508620).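 Further: GST tagged CIB1 binding a fluorescein labelled alphaIIb integrin peptide tracer; top concentration of the series differs between compounds; on the % scale 0 is the no-effect control and ±100 the full control effect.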 In short, it runs like this:
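CIB1-GST (1 uM final) and compound incubated 15 min at room temperature before adding FITC-alphaIIb peptide tracer (100 nM final). Competition for binding read by fluorescence polarization (ex 480, em 540) after another 15 min at room temperature.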

A short description of experiment [3]: Primary qHTS for inhibitors of nuclear receptor binding SET domain protein 2 (NSD2) in an isogenic RCH-ACV NSD2 p.E1099K mutant (9B) (AID 1645876). Further: potency means the concentration at half of the fitted maximal effect; nearly all actives have a fitted effect of over 70% in size.
Experiment [4] has as its target Glutathione peroxidase 1 (Homo sapiens) (UniProt P07203). Nature of the experiment: Primary qHTS Assay for Inhibitors of Recombinant Selenoprotein Glutathione Peroxidase 1 (GPX1) (AID 1845191). Further: nearly all actives have a fitted effect of over 65% in size. In short, it runs like this: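 NADPH consumption tracked by fluorescence at 340/450 nm between t=0 and t=15 min, room temperature. Final mix: 10 nM GPX1, 100 nM glutathione reductase, 1 mM GSH, 0.5 mM NADPH, 0.5 mM cumene hydroperoxide, 0.01% BSA; 30 min compound–enzyme preincubation.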

Experiment [5] concerns the target Phospholipid hydroperoxide glutathione peroxidase GPX4 (Homo sapiens) (UniProt P36969). Nature of the experiment: Primary qHTS Assay for Inhibitors of Recombinant Selenoprotein Glutathione Peroxidase 4 (GPX4) (AID 1845192). Further: nearly all actives have a fitted effect of over 65% in size. In short, it runs like this:
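NADPH consumption followed by fluorescence at 340/450 nm, t=0 and after 15 min at room temperature. Reaction started with cumene hydroperoxide (0.5 mM final) after 30 min compound–GPX4 preincubation; final 200 nM GPX4, 100 nM GR, 1 mM GSH, 0.5 mM NADPH.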

For experiment [6], the target named is Luciferin 4-monooxygenase (Photinus pyralis) (UniProt P08659). Nature of the experiment: Primary firefly luciferase (FLuc) qHTS assay for identification of artifact compounds. (AID 1845220). Further: nearly all actives have a fitted effect of over 60% in size. The conditions noted are these: outcome: dose series up to 54.1 µM unless noted. In short, it runs like this: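 Compounds sat 15 min at room temperature with 10 uM luciferin and 10 uM ATP (pH 7.6 Tris acetate). Firefly luciferase (10 nM final) was then added, and luminescence was read 5 min later. Data normalized to no-enzyme and DMSO controls were Hill-fitted.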

Experiment [7] has as its system Nanoluciferase (engineered Oplophorus gracilirostris luciferase). Description: Primary Nanoluciferase (NLuc) qHTS assay for identification of artifact compounds. (AID 1845222).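 Further: 0% = DMSO and -100% = no enzyme.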 The procedure, abridged: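 Luminescence from secreted NLuc (filtered, 1:55-diluted S16 cell medium) read 5 min after Nano-Glo substrate; compounds preincubated 15 min, RT. Hill fits of inhibition normalized to DMSO and no-enzyme.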

The next experiment relates to CRL-7250. Nature of the experiment: Cytotoxic Profiling of Annotated Libraries Using Quantitative High-Throughput Screening (AID 1296008). Further: nearly all actives have a fitted effect of over 60% in size. Further: potency means the concentration at half of the fitted maximal effect. On max response: on the % scale 0 is the no-effect control and ±100 the full control effect. The conditions noted are these: Five cell lines viability, CellTiter-Glo ATP luminescence, 48-72 h; max response: hits give low values. The procedure, abridged: (§1)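 Cytotoxicity was measured as CellTiter-Glo ATP luminescence, read after 10 min at room temperature. Compound treatment of the cells lasted 48 or 72 hr at 37 degrees Celsius in a qHTS format.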

In a further experiment the test system is HEK293. The description is as above. Particulars: Five cell lines viability, CellTiter-Glo ATP luminescence, 48-72 h; max response: hits give low values. The procedure, abridged: as §1
For a further experiment, the system named is HaCat. The experiment is described as above. Particulars: Five cell lines viability, CellTiter-Glo ATP luminescence, 48-72 h; max response: hits give low values. The procedure, abridged: as §1
The next experiment deals with NIH3T3. The description is as above. Particulars: Five cell lines viability, CellTiter-Glo ATP luminescence, 48-72 h; max response: hits give low values. In short, it runs like this: as §1
The next experiment deals with C33A. Nature of the experiment: Primary qHTS to identify gynecologic anti-cancer compounds using libraries of approved drugs and bioactive compounds (AID 1345084). Further: nearly all actives have a fitted effect of over 55% in size. Further: potency means the concentration at half of the fitted maximal effect. The conditions noted are these: Gynecologic cancer cell panel viability, ATPlite luminescence, 48 h; series mostly up to 57.5 µM. The procedure, abridged:
(§2)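 Cells, 1,000 per well, were allowed to settle for 16 h at 37 C before compound addition. Five concentrations were tested for 48 h, and viability was read by ATPlite luminescence after 15 min at room temperature.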

For a further experiment, the system named is CASKI. Described as above. The conditions noted are these: Gynecologic cancer cell panel viability, ATPlite luminescence, 48 h; series mostly up to 57.5 µM. In short, it runs like this:
as §2

Another experiment concerns Es-2. The experiment is described as above. Particulars: Gynecologic cancer cell panel viability, ATPlite luminescence, 48 h; series mostly up to 57.5 µM. The procedure, abridged: as §2
Another experiment deals with OV90. The experiment is described as above. Particulars: Gynecologic cancer cell panel viability, ATPlite luminescence, 48 h; series mostly up to 57.5 µM. The procedure, abridged: as §2
The next experiment deals with Tov-21-G. The description is as above. The conditions noted are these: Gynecologic cancer cell panel viability, ATPlite luminescence, 48 h; series mostly up to 57.5 µM. The procedure, abridged:
as §2

The next experiment has as its system Hek293T. The experiment is described as above. Particulars: Gynecologic cancer cell panel viability, ATPlite luminescence, 48 h, control line for the selectivity index; series mostly up to 57.5 µM. The procedure, abridged:
as §2

Another experiment has as its system PA-1. The description is as above. Particulars: Gynecologic cancer cell panel viability, ATPlite luminescence, 48 h; series mostly up to 57.5 µM. The procedure, abridged:
as §2

For a further experiment, the system named is Tov112D. Described as above. The conditions noted are these: Gynecologic cancer cell panel viability, ATPlite luminescence, 48 h; series mostly up to 57.5 µM. The procedure, abridged: as §2
The subject of another experiment is JEG-3. Described as above. Particulars: Gynecologic cancer cell panel viability, ATPlite luminescence, 48 h; series mostly up to 57.5 µM. The procedure, abridged: as §2

Sequence of Calcium and integrin-binding protein 1 (Homo sapiens) (Q99828 whole entry, looked up): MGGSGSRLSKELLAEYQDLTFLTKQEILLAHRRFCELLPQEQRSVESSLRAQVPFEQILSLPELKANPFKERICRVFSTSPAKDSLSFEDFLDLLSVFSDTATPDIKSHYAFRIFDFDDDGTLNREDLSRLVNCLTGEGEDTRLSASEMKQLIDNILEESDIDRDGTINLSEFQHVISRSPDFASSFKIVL
Sequence of Phospholipid hydroperoxide glutathione peroxidase GPX4 (Homo sapiens) (P36969 whole entry, looked up): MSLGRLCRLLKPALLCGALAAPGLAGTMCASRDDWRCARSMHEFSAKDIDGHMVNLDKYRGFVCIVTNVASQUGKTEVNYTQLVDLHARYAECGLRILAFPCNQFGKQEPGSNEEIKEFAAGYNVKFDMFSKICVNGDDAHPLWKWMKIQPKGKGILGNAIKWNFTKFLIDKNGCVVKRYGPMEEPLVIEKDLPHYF
Sequence of Glutathione peroxidase 1 (Homo sapiens) (P07203 whole entry, looked up): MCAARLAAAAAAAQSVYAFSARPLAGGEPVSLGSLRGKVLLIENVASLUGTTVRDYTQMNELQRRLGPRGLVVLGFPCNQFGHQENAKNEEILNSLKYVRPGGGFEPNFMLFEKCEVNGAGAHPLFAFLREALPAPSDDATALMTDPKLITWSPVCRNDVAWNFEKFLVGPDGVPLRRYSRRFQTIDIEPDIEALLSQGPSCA

With `CC(=O)O[C@@H]1[C@@H](O)[C@H]2O[C@@H]3C=C(C)[C@@H](O)C[C@]3(CO)[C@]1(C)[C@]21CO1`, the Potency entry in experiment [1], in experiment [2], in experiment [4], in [5] and in experiment [7] was “inactive” throughout. The Potency in experiment [3] is 450 nM (active); in the experiment with CRL-7250, 1010 nM (active); in the experiment on HEK293 it was 321 nM (active); in the experiment on HaCat, 3600 nM (active); with NIH3T3, 904 nM (active); in the experiment on C33A it was 3550 nM (active). In addition, the Potency with CASKI is 3980 nM (active); in the experiment with Es-2, 2000 nM (active); in the experiment with OV90 it was 1410 nM (active); in the experiment on Tov-21-G it was 4470 nM (active). In [6], the call was inactive.
`CNc1ccc2oc(C[C@H]3O[C@@]4(CC[C@H]3C)O[C@H](C(C)C(=O)c3ccc[nH]3)[C@H](C)C[C@H]4C)nc2c1C(=O)O` (stereo not given in full): the Potency result in experiment [1], in experiment [2], in [5] and in [7] was “inactive” throughout. Also, the Potency was 16300 nM (active) in [3]; 5800 nM (active) with CRL-7250; 1300 nM (active) in the experiment with HEK293; 7310 nM (active) in the experiment with HaCat; 3660 nM (active) with NIH3T3; 11200 nM (active) in the experiment with C33A. Further, the Potency in the experiment with Es-2 is 10000 nM (active); with Hek293T, 8910 nM (active); with OV90 it was 12600 nM (active); in the experiment on PA-1 it was 4470 nM (active); in the experiment with Tov-21-G, 11200 nM (active). The outcome in experiment [6] was inactive.
As for `C[C@H]1O[C@@H](O[C@H]2CC[C@]3(C=O)C4CC[C@]5(C)[C@@H](C6=CC(=O)OC6)CC[C@]5(O)[C@@H]4CC[C@]3(O)C2)C[C@@H](O)[C@@H]1O` (stereo not given in full), the Potency result in [1], in experiment [2], in [5] and in [7] was “inactive” throughout. The Potency was 31.7 nM (active) in experiment [3]; 22.4 nM (active) in the experiment with CRL-7250; 25.2 nM (active) with HEK293; 502 nM (active) with HaCat; 89.1 nM (active) in the experiment on C33A; 355 nM (active) in the experiment with CASKI. For the same compound, the Potency in the experiment on Es-2 is 141 nM (active); with Hek293T, 141 nM (active); in the experiment with OV90, 316 nM (active); in the experiment on Tov-21-G, 126 nM (active); in the experiment on Tov112D, 25.1 nM (active). Moreover, the outcome in experiment [6] was inactive. Also, the max response with NIH3T3 was -1.6%.
Consider `CN(C)c1cc2c(cc1Sc1nc3c(N)nccc3n1CCNCC(C)(C)C)OCO2`, for which the Potency entry (in [2]; in experiment [5]; in experiment [7]; in the experiment on Tov112D) was “inactive” each time. In addition, the Potency in [3] was 459 nM (active) and 662 nM (active); in the experiment with CRL-7250, 1840 nM (active); with HEK293, 580 nM (active); in the experiment on HaCat, 461 nM (active); with NIH3T3, 1030 nM (active); with Hek293T, 1260 nM (active). For the same compound, the Potency in the experiment with JEG-3 was 11200 nM (active); with PA-1 it was 1410 nM (active); with Tov-21-G it was 1410 nM (active). The outcome in experiment [6] was inactive.
For the compound `C=C(CO)C(=O)O[C@H]1CC(=C)[C@@H]2C[C@H](O)C(=C)[C@@H]2[C@H]2OC(=O)C(=C)[C@@H]21`, the Potency result (in experiment [1]; in [2]; in [4]; in experiment [5]; in experiment [7]; in the experiment with C33A) was “inactive” in each case. Moreover, the Potency result with CASKI, in the experiment with Hek293T, with JEG-3, with OV90, in the experiment with PA-1 and in the experiment on Tov-21-G was “inactive” throughout. Further, the Potency result in the experiment on Tov112D was “inactive”. For the same compound, the Potency in [3] was 4500 nM (active); in the experiment with HEK293, 5700 nM (active). Also, the max response with CRL-7250 is -4.04%; in the experiment on HaCat it was 4.94%.
